Compound activity: PubChem BioAssay, National Center for Advancing Translational Sciences (NCATS)
NPC1 promoter act – activates the NPC1 promoter | Huh7 NPC1 promoter luciferase reporter, 24 h | Potency, µM (highest dose often 9.22 µM), for inactives: top-dose activation, hits mostly activators | 320,000 compounds, 2.4% hits | AID 485313; further: % of control where 0% means no effect; nearly all actives have a fitted effect of over 60% in size
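Luciferase expression driven by the NPC1 promoter was measured in stably transfected Huh7 cells after a 24 h compound incubation, using a luciferase reagent and a luminescence read.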
FLuc modulator – firefly luciferase modulation, counter-screen for miR-21 project | Potency, µM (top dose mostly 57.5 µM), inactives show at the top dose activity change, negative = inhibition, usual class: inhibitors | purified FLuc, Km substrates, luminescence inhibition | 360,000 compounds, 6.9% hits;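 further: plate controls were vehicle for no effect and reference inhibitor for full effect; nearly all actives have a fitted effect of over 55% in size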
Target sequence (P08659 whole entry, looked up): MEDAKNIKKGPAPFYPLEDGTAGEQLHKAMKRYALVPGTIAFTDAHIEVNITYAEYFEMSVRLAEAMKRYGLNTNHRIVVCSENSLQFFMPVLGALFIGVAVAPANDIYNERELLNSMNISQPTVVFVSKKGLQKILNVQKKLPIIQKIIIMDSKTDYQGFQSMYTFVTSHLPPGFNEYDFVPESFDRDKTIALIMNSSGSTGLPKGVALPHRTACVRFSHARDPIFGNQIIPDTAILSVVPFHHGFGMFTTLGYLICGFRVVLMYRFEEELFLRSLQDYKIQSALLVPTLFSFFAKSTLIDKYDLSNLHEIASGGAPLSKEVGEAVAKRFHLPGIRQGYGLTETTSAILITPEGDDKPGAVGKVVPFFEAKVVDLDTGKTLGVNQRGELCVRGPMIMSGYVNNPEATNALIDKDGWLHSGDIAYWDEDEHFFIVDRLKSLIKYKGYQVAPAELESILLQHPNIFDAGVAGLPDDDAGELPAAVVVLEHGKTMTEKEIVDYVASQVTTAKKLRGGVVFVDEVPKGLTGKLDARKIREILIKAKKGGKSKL
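Purified P. pyralis luciferase (10nM final) with 10uM D-luciferin and 10uM ATP (Km levels) in 50mM Tris acetate pH 7.5, 10mM Mg acetate, 0.01% Tween-20, 0.05% BSA; qHTS 6-point titration, ~60 µM downward; luminescence read.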
ELG1 genotoxic – induces genotoxicity in HEK293T cells with luciferase-tagged ELG1; HEK293T ELG1-luciferase reporter, luminescence, 16 h; Potency, µM (top dose mostly 46 µM), without a hit: top-dose activity change, positive = activation, hits mostly activators; 330,000 compounds, 1.3% hits; further: % of control where 0% means no effect; nearly all actives have a fitted effect of over 60% in size
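ELG1-luciferase HEK293T cells, 2,000/well; compound pinned in; 16 hr, 37 °C, 5% CO2; ONE-Glo, 30 min RT; luminescence on CCD imager.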
ELG1 DNA repair – ELG1-dependent DNA repair inhibition; 330,000 compounds, 2.3% hits; HEK293T ELG1-luciferase reporter, luminescence, 16 h; DNA damage induced by 5-fluorouridine; Potency, µM (doses to about 46.1 µM), inactives show top-dose activity change, negative = inhibition, hits mostly inhibitors; AID 504467; further: on the % scale 0 is the no-effect control and ±100 the full control effect; nearly all actives have a fitted effect of over 55% in size
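Cells (2,000 per well) received 5-fluorouridine plus test compound or DMSO and were incubated 16 hr at 37 °C, 5% CO2. Luciferase activity was read by luminescence 30 min after ONE-Glo addition; signal suppression marked inhibition of damage-induced ELG1 function.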
SMN2 splice up – enhancers of SMN2 splice variant expression; HEK293 SMN2-luciferase splicing reporter, luminescence, 30-36 h; Potency, µM (series often up to 46.1 µM), inactives show at the top dose activity change, positive = activation, most hits filed as activators; 210,000 compounds, 2.8% hits; further: % of control where 0% means no effect; nearly all actives have a fitted effect of over 55% in size
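HEK293 cells carry an SMN2 minigene-luciferase reporter in which exon 7 inclusion puts luciferase in frame. Cells were seeded at 2000 cells/well, attached for 10-12 hours, then exposed to compounds for 30-36 hours at 37C before ONE-Glo luminescence.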
Rab9 prom act – Rab9 promoter activation; Potency, µM (highest dose often 9.22 µM), for the others: at the highest dose activation, negative = inhibition, actives largely listed as activators; 320,000 compounds, 2.8% hits; Huh7 Rab9 promoter-luciferase reporter, luminescence, 24 h; further: % of control where 0% means no effect; nearly all actives have a fitted effect of over 60% in size
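Luminescence from Amplite-detected luciferase (10 minutes, ambient) reports Rab9 promoter activation. Before that, stable Rab9-luciferase Huh7 cells (1500/well, reduced-serum OP-MEM I plus 10% FBS) were exposed to compound for 24 hours at 37C.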
* marks the source's active call; other numbers are inactive results; u = inconclusive; x = not tested or not shown; [ ] = remark or other dose. A selection: hits, their analogues and other compounds. The true share with any hit is near 9.4%. The call rests on the fitted dose curve; in most records, active means well fitted curve in the direction sought with a large enough effect; inconclusive means small, poorly fitted or top-dose-only effect, or another doubt; inactive means no such curve, though single readings can be large; an effect the other way counts as inactive or inconclusive. Potency means the concentration at half of the fitted maximal effect.

SMILES	NPC1 promoter act	FLuc modulator	ELG1 genotoxic	ELG1 DNA repair	SMN2 splice up	Rab9 prom act
CCOc1cc(/C=N/Nc2nc(C)cc(=O)[nH]2)ccc1O	-2.3%	u	2.6%	u	x	2.7%
O=C(Nc1ccc2c(c1)OCO2)c1ccccc1	1.78µM*	9.53µM*	u	u	x	1.12µM*
CC(=O)c1ccc(NC(=O)Cc2cccs2)cc1	2.82µM*	u	u	u	x	2.51µM*
Cc1[nH]c2ccccc2c1/C=N/NC(=O)c1cc(-c2cccs2)[nH]n1	-3.7%	15.1µM*	-5.0%	u	9.3%	-1.0%
O=C(COC(=O)Cc1c(Cl)cccc1Cl)NC1CCCC1	x	x	2.0%	u	x	x
COc1ccc(-c2nc3ccccc3s2)cc1O	u	0.151µM*	0.651µM*	u	-46.2%	4.5%
Cc1ccc2oc(-c3cccc(NC(=O)Cc4ccc(Cl)cc4)c3)nc2c1	x	1.4%	x	x	-5.5%	x
C[C@H]1C(O)[C@@]23CCC4C5(C=[N+](CCO)C[C@]4(C)CCC5)C2C[C@@H]1C3 (stereo partly drawn)	x	x	x	x	4.4%	x
COc1ccc2c(c1)C(=O)[C@H](OC(=O)NCc1ccc3c(c1)OCO3)[C@@H](c1ccc(OC)c(Br)c1)O2	x	x	x	x	-5.6%	x
O=C(/C=C/c1ccco1)Nc1cccc(S(=O)(=O)N2CCOCC2)c1	11.7%	16.9µM*	0.7%	15.9%	16.4%	u
CC1CCc2onc(C(=O)N3CCN(c4ccc(F)cc4)CC3)c2C1 (stereo not drawn)	x	-9.8%	x	x	x	x
COc1cc(/C=C/c2ccc3cccc(O)c3n2)c(Br)cc1O	-1.4%	u	u	u	x	3.3%
O=C(O)CSc1cc(C(=O)c2cc(F)ccc2O)cn2c(=O)c3c(-c4ccccc4)csc3nc12	-0.3%	26.9µM*	-5.6%	-4.4%	x	-2.6%
Cc1c(NC(=O)c2cc(-c3ccc(F)cc3)nc3ccccc23)c(=O)n(-c2ccccc2)n1C	x	x	-7.3%	8.2µM*	x	x
CCOC(=O)COc1ccccc1C(=O)c1cnn(-c2ccccc2)c1	u	10.7µM*	u	21.7%	x	u
Cc1ccc(-c2nnc3ccccc3c2C(=O)Nc2ccc(C)c(F)c2)cc1	x	-11.8%	x	x	x	x
O=C(N/N=C/C=C\c1ccccc1[N+](=O)[O-])c1ccncc1	2.2%	-1.9%	0.1%	19.9%	-26.5%	-9.7%
Fc1ccc(CSc2nnc(-c3ccccn3)o2)cc1	1.41µM*	10.7µM*	u	u	x	2.24µM*
C[N@@+]1(Cc2ccc(Cl)c(Cl)c2)CCC[C@@H]1c1ccc[n+](Cc2ccc(Cl)c(Cl)c2)c1	x	x	x	x	-0.9%[9.22 µM]	x
Cc1ccc(Cn2c(C(=O)O)c(CNC3CCCCCC3)c3ccc(C)cc32)cc1	x	-4.4%	x	x	x	x
CC(=O)Nc1ccc(OCc2ccc3c(c2)OCO3)cc1	0.631µM*	16.9µM*	u	u	x	1.58µM*
COc1ccc(C(=O)c2c(-c3cccc(C)c3)oc3ccc(N4CCOCC4)cc23)cn1	-5.7%	u	1.5%	-13.2%	x	4.2%
CC(NC(=O)c1ccccc1)C(=O)OCC(=O)c1ccc(Br)cc1 (stereo not drawn)	-1.8%	-9.9%	6.1%	5.8%	x	17.3%
Cn1cnc2cc(NCc3cccs3)ccc21	18.6%	-2.9%	u	u	27.6%	4.0%
COCCCn1c(SCC(=O)OC2CCCCC2)nnc1-c1ccco1	1.4%	12µM*	-1.7%	23.5%	-2.4%	3.3%
Cn1cc(C(=O)NCC2COc3ccccc3O2)c(=O)c2cc(S(=O)(=O)N3CCCCC3)ccc21 (stereo not drawn)	-0.4%	10.6%	-8.0%	18.4µM*	19.6%	-4.5%
N/C(=N\OC(=O)c1cccc(Br)c1)c1ccncc1	24.6%	12µM*	u	u	16.6%	20.3%
O=C(Nc1ccccn1)c1ccc(Cl)s1	2.24µM*	u	u	u	x	3.98µM*
